For 30 sequences, z-score results are on record in PubChem BioAssay AID1508600 (Functional Genomics Laboratory (NCATS/FGL), 2020).

In all, about 53,000 sequences went through this assay and about 3,700 (7%) were called active. Many of the other results were omitted from the sample, so actives are more common in it than they were. Unmarked numbers belong to inactive results.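 How the source made its calls: active means gene knockdowns whose robust z-score for IL-1 alpha signal is at least 2 or at most -2, so actives lie on both sides; inactive means the rest.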

The nature of this assay: Components of the Cytosolic LPS Sensing Pathway: Gene Identification via Genome-wide siRNA Screen.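 Further: robust z of the log signal after scaling to non-targeting control siRNA wells of the plate.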 The settings on record: RAW264.7 macrophages, IL-1a HTRF, actives lie on both sides, screened at 100 nM (by protocol), cells primed 5 h with Pam3CSK4 first. In outline: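 Using IL-1a HTRF as read-out, the screen measured release from RAW264.7 cells after 48h siRNA knockdown (100 nM), 5 h Pam3CSK4 priming and 24 h cytosolic LipidA. Values were expressed relative to negative-control wells as robust z-scores.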
In general terms: In TR-FRET formats the signal depends on donor and acceptor labels being close together.
As to CCUUCUAGUACAAAAGUUGTT against Jmjd1c, the z-score is 1.32. For GCUAUUGGGUAGAUUGAUATT against Baat the value was 0.251; for CCAACGCGAACGAGAACUATT against C1qb, -0.0813; for GGAGACAUAUGAGACUCUGTT against Fcer1g, 0.156.

For the sequence GGGCCAGAAGAAGAGUCGATT against Mllt6, the z-score is -0.304. For GGAAAAGGCCGAUUUCGUGTT against Dixdc1 the value was 0.556; for GGACAGUUUGAUGAUGCCGTT against Coprs, -2.87 (active).

Turning to GCUAAACAGACAACUCAACTT against Rufy2, the z-score was 1.04. For GGUUCUUUGGCUCUGUAUGTT against Atp5c1 the value was -0.64; for CCCUGUCUUUCCUAGGCCATT against Mcat, -3.3 (active).

CCCUACACGCAGGAGUUUUTT against Gtf3c1: the z-score is -0.23. In the case of GCAUCUGCAUUUUUUGCUATT against Prox1 it was 1.29. For CGGACUCAGUCAUCAUUGCTT against Atf7 the value was -1.46.

For GGUCAUUUCAAGUGCUAAGTT against Adgra1, the z-score was 2.76 (active).

On to GGGCAAACUCUAGAGCUACTT against Pdgfrl, for which the z-score was -0.0578. In the case of GGCUGUAUACCAAUAAAAATT against B4galt6 it was -0.855; in that of GGCUGCAUCUAUAACAUAATT against Olfr611, -0.767.

Take GGAAUUAGUCUCCAAAUAUTT against Sh2d1b1: the z-score was 0.604. GGUAUUCUAUAAGCUCCUUTT against Dennd1a: the z-score was -2.07 (active).

Consider GGGUUAGGUUGGGAUGGAUTT against Ccnd3, for which the z-score is -0.466. For CCUAACGGUCAGAAGUUGATT against Ccng1 the value was 0.39; for GCAAUUUGAGCAGUAUGUATT against Cpsf7, -2.85 (active). For “GGACAAGGCCCUCAUGAUUTT against Nek8” the value was -0.468; for GGAGGAAUACAAAUUCAAGTT against Vamp5, 1.37. For GGAGCUCUACAUCAUAGACTT against Lhx1 the value was 0.579; for GGUGAAGCCAGUUUCUUUATT against Traf3ip2, 0.107. Consider GGAAGAAUCGCUGCUACCGTT against Mrpl20, for which the z-score was 1.06. With GGAGAUGGCUAUAUUCUGATT against Lipa, the z-score was 0.0668. For GGCACAAGCAGGAGAUAAATT against Serpinb2, the z-score was 2.05 (active). For GGAAUCAGCAAACUCAACCTT against Rnase11 the value was -0.748.
